Compound activity: PubChem, several laboratories
An excerpt weighted towards active compounds, which were near 3.8% of everything screened.
Shn3 inh set2 = reduces Shn3 3'UTR luciferase signal in osteoblasts; Clone20 osteoblast Shn3 3'UTR firefly luciferase, 24 h; hit rate 0.52% among 360,000; inhibition, % at 12.5 µM; AID 588674;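 active means mean inhibition of at least 75% with every replicate also reaching 75%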;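 further: 0% = median of neutral control wells and 100% = pilot-screen positive control compound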
697 NFkB inh = inhibitors of the PMA/ionomycin-induced NF-kB reporter in 697 B cells | 697 B-cell NF-kB luciferase reporter, 16 h | inhibition, % at 4 µM | hit rate 0.33% among 330,000; in the data active means inhibition above about 35%
Jurkat NFkB inh = inhibitors of the PMA/ionomycin-induced NF-kB reporter in Jurkat cells | inhibition, % at 4 µM | hit rate 0.53% among 330,000 | PMA/ionomycin-induced NF-kB luciferase reporter, luminescence | AID 435003; in the data active means inhibition above about 50%
Mdm2-MdmX inh = inhibitors of human Mdm2/MdmX interaction. O15151+Q00987. SaOS-2 split-luciferase Mdm2/MdmX complementation, luminescence. inhibition, % at 8 µM. hit rate 3% among 330,000;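 active means inhibition of at least 50% at 8 µM in the primary screen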
Target sequence (O15151 whole entry, looked up): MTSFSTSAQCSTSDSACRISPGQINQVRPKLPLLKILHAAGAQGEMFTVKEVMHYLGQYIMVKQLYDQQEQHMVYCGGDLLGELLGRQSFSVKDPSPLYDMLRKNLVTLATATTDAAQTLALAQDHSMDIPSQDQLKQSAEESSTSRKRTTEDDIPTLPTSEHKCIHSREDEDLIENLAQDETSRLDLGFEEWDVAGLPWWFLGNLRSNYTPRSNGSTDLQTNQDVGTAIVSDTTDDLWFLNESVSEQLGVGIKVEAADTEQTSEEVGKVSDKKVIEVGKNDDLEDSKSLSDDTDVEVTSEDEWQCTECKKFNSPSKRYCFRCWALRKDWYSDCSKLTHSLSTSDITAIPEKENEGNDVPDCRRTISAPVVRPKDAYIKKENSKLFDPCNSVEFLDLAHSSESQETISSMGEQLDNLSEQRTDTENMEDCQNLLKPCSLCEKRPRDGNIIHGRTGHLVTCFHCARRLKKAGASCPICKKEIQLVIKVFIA
Target sequence (Q00987 whole entry, looked up): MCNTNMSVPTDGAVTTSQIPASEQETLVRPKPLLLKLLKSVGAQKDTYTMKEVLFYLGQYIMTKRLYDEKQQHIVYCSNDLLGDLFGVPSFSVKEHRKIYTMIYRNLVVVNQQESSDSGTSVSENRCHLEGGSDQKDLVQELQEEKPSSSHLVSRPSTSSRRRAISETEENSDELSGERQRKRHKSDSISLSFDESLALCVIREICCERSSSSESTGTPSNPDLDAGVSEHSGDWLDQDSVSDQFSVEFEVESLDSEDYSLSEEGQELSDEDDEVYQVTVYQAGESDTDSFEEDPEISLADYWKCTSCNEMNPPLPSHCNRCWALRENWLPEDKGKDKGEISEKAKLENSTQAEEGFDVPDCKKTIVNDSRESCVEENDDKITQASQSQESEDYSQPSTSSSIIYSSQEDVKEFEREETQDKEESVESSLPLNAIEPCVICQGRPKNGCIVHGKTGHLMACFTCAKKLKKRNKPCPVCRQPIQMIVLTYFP
Gli-Sufu antag = Gli-Sufu pathway antagonism | inhibition, % at 5 µM | hit rate 0.74% among 340,000 | Sufu-KO-LIGHT fibroblasts, Gli luciferase reporter luminescence;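 active means inhibition above about 55%, limit read from the data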;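 further: 0% = DMSO-treated cells and 100% = wells with medium but no cells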
Gli-Sufu confirm = confirmation of Gli-SUFU pathway antagonists. inhibition, % at 5 µM. hit rate 40% among 2,500. shares compounds with Gli-Sufu antag. Sufu-KO-LIGHT cells, Gli luciferase reporter, luminescence. AID 602428;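 active means mean inhibition at 5 µM reaching about 45%, limit read from the data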;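 further: plate controls were DMSO-treated cells for no effect and wells lacking cells for full effect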
Gli cytotox = counter-screen for Gli-SUFU antagonists: cytotoxicity; cytotoxicity, % at 5 µM; shares compounds with Gli-Sufu antag; AID 651994; hit rate 32% among 2,500; Sufu-KO-LIGHT cells cytotoxicity, ATP luminescence;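 active means mean cytotoxicity at 5 µM above about 25%, limit read from the data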;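 further: cells exposed to compound overnight for roughly 16 to 18 hours; plate controls were DMSO wells with cells for no effect and medium without cells for full effect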
Wnt3a counter = counter-screen for Gli-SUFU antagonists: Wnt3a reporter inhibition. Wnt-LIGHT cells, Wnt3a-driven luciferase reporter, luminescence. inhibition, % at 6.25 µM. AID 651995. hit rate 20% among 2,500. shares compounds with Gli-Sufu antag;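 active means mean inhibition above about 25%, limit read from the data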
Starred values were filed as active, the others as inactive; . = no result given.

SMILES | Shn3 inh set2 | 697 NFkB inh | Jurkat NFkB inh | Mdm2-MdmX inh | Gli-Sufu antag | Gli-Sufu confirm | Gli cytotox | Wnt3a counter
Cc1cc(C)c(NC(=O)CNC(=O)COC(=O)C2=COCCO2)c(C)c1 | -9 | -3 | -9 | 6 | 52 | 14 | 15 | -3
Oc1ccc(C[C@H]2CNC(=S)N2CC2CCCN2C[C@H](Cc2ccc(O)cc2)N2C[C@H](Cc3ccccc3)N(CC3CCCCC3)C2=S)cc1 (stereo not given in full) | 79 | . | . | . | 10 | . | . | .
CN(Cc1c(F)cccc1Cl)C(=O)c1cccc(S(=O)(=O)N2CCN(Cc3ccccc3)CC2)c1 | 15 | . | . | . | 8 | . | . | .
CC(=O)NC(Cc1ccccc1C)C(=O)NC1CCN(C(=O)NCc2ccccc2)CC1 (stereo not given) | 11 | 18 | 10 | 25 | 58* | 22 | 2 | -2
COC(=O)Oc1ccc(/C=N/NC(=O)CN(c2ccccc2Cl)S(C)(=O)=O)cc1OC | 1 | -3 | -19 | 21 | -10 | . | . | .
O=C(c1ccccc1SCc1ccccc1)N1CCOCC1 | 8 | 18 | -5 | 9 | 61* | 17 | -2 | 9
NC(=O)c1ccc(N2CCN(S(=O)(=O)c3cccs3)CC2)c([N+](=O)[O-])c1 | 85 | -8 | -17 | 36 | 56* | 65* | 14 | 36*
CCOC(=O)N(C)C[C@H]1OCc2cnnn2CCCC(=O)N([C@@H](C)CO)C[C@H]1C | -1 | . | . | . | . | . | . | .
COc1ccccc1C(=O)Nc1ccc2oc(-c3ccc(F)cc3)nc2c1 | -33 | -45 | -33 | -17 | 95* | -12 | 16 | -71
CN1/C(=C\C=N\NC(=O)c2ccc(O)cc2)C(C)(C)c2ccccc21 | 88* | -6 | 39 | 28 | 76* | 65* | 25* | 12
Cc1ccc(NC(=O)C2CCN(S(=O)(=O)c3ccc4c(c3)CCCC(=O)N4)CC2)c(Br)c1 | 13 | 5 | 2 | 6 | -5 | . | . | .
Cc1ccc2c(c1)N(CC(=O)NC(C)CCc1ccccc1)C(=O)c1cccnc1O2 (stereo not given) | -8 | -17 | -18 | 16 | 3 | . | . | .
COc1ccccc1-c1cc(C(F)(F)F)nc(N2CCCCC2)n1 | -13 | 5 | -2 | 10 | -4 | . | . | .
Cc1cc(=O)oc2c3c(cc(OCC(=O)NC(Cc4ccc(Cl)cc4)C(=O)O)c12)OC(C)(C)CC3 (stereo not given) | -6 | -4 | 3 | 22 | -37 | . | . | .
COc1ccc2cc(C(=O)NCc3ccccc3)[nH]c2c1 | -28 | 3 | -38 | 10 | 51 | 31 | 11 | -59
S=C(Nc1ccc(Cl)cc1)c1nc2ccccc2s1 | -80 | -99 | -78 | -39 | -31 | . | . | .
CCCCOC(=O)C[N+](C)(C)CCOC1CC2CCC1(C)C2(C)C (stereo not given) | 38 | -15 | 3 | 12 | 69* | 72* | 37* | 2
Cc1ccc(CNC(=O)CN(c2ccc(C)cc2)S(=O)(=O)c2c(C)n[nH]c2C)cc1 | 4 | -5 | 3 | -9 | 57* | 26 | 9 | 37*
COc1nnc(-c2ccc(N3CCCCC3)c(N)c2)c2ccccc12 | 74 | -59 | -13 | 2 | 53 | 59* | 19 | -36
CCC(C)CCN1C(N(C)C)=NC[C@@H]1CC(C)C (stereo not given in full) | 80 | -15 | -6 | 21 | 71* | 56* | 16 | 18
COC(=O)c1sccc1NC(=O)Nc1cccc(F)c1 | 17 | -15 | 3 | 17 | 2 | . | . | .
COc1ccc(Cl)cc1C(=O)Nc1ccccc1N1CCN(C(=O)C(C)C)CC1 | 16 | 3 | -12 | 17 | 50 | 24 | 34* | -54
O=C(c1ccc(Cl)s1)N1CCc2ccccc21 | -131 | -67 | -116 | -147 | -62 | . | . | .
N=c1c2c(n(Cc3ccc([N+](=O)[O-])cc3)c3c1CCC3)CCCC2 | 2 | -23 | -4 | 9 | 32 | . | . | .
O=C(/C=C/Sc1ccccc1)c1ccc(Cl)cc1 | 3 | -104 | 13 | 40 | -24 | . | . | .
SMILES | Shn3 inh set2 | 697 NFkB inh | Jurkat NFkB inh | Mdm2-MdmX inh | Gli-Sufu antag | Gli-Sufu confirm | Gli cytotox | Wnt3a counter
Cc1cc(C(C)(C)C)ccc1OCCn1ccnc1 | 25 | -15 | 7 | 10 | 55* | 30 | 6 | -10
CC(=O)c1c(C)[nH]c(C(=O)OC(C)C(=O)Nc2ccc(C)c(S(=O)(=O)N3CCOCC3)c2)c1C (stereo not given) | 37 | -6 | 6 | 44 | -7 | . | . | .
S=C(NCCc1ccccc1)Nc1ccc(Cl)cc1Cl | 6 | -1 | 5 | 9 | 65* | 13 | 10 | -30
CC(=O)Nc1ccc(-c2cc(-c3ccc(NC(C)=O)cc3)nc(-c3ccc(NC(C)=O)cc3)n2)cc1 | -14 | -22 | -16 | -5 | -12 | . | . | .
CN(C(=O)c1cccc(NC(=O)Cc2cccc(NC(=O)C3CCCN(C(=O)c4ccccc4)C3)c2)c1)C1CCC1 (stereo not given) | 3 | . | . | . | 8 | . | . | .
CNc1cncc(-c2ccc(OC)cc2)n1 | 7 | . | . | . | . | . | . | .
O=P(c1ccccc1)(c1ccccc1)c1ccccc1C(Br)Br | -1 | . | . | . | . | . | . | .
OCC1CCCCN1CCNCc1cn[nH]c1-c1cccc2ccccc12 (stereo not given) | -34 | 9 | 6 | 19 | 4 | . | . | .
CN(Cc1ccc(OC(F)F)cc1)C(=O)c1cccc(S(=O)(=O)N2CCN(Cc3ccccc3)CC2)c1 | 89* | . | . | . | 58* | 58* | 22 | 3
CCCCCC(=O)N1C[C@H](n2cc(COC(=O)c3ccccc3)nn2)[C@@H](O)C[C@@H]1c1ccc(OC)cc1 | 28 | . | . | . | . | . | . | .
Clc1ccc(-c2csc3ncnc(Cl)c23)cc1 | 0 | -6 | -5 | 44 | -24 | . | . | .
CCn1c(-c2nonc2NC(=O)c2ccccc2)nc2ccccc21 | -49 | -129 | -32 | 34 | 70* | 27 | 12 | 24
O=C(CCc1nc2sc3c(c2c(=O)[nH]1)CCCC3)Nc1cccc(Cl)c1 | -13 | -1 | -3 | 22 | 70* | 27 | 6 | -11
COc1ccc(CN(C)C(=O)c2cccc(NC(=O)CC3SC(N4CCCCC4)=NC3=O)c2)c(OC)c1 (stereo not given) | 80 | . | . | . | 65* | 49* | 13 | -5
Cc1ccccc1CNCc1ccc2c(c1)OCO2 | -17 | 9 | 0 | -14 | 51 | 27 | 4 | 1
Cc1ccccc1NC(=O)C1CCCN(C(=O)Nc2ccc(F)cc2)C1 (stereo not given) | 2 | 9 | 19 | 5 | 15 | . | . | .
Cc1cc(NC(=O)CSc2cc(Cl)ccc2Cl)n(-c2ccccc2)n1 | 7 | -1 | 12 | 12 | 52 | 22 | 7 | -5
Cc1ccc(NC(=O)CN(C)C(=O)CSc2nnc(C)s2)cc1 | 2 | -11 | 2 | 18 | 1 | . | . | .
COc1cccc(C=NNC(=O)C(C)SC(C)C(=O)NN=Cc2cccc(OC)c2)c1 (stereo not given) | -7 | . | . | . | 52 | 6 | -14 | -10
c1ccc(C2=Nn3c(nnc3-c3ccncc3)SC2)cc1 | -4 | . | . | . | -11 | . | . | .
CN[C@H]1C[C@H]2c3[nH]c4ccc(-c5cccc(C)c5)cc4c3CCN2C[C@H]1[C@H](C)O | -30 | . | . | . | . | . | . | .
